Inconclusive results are not listed. A call without a number means that no potency is given here. The source made the active and inactive calls. The call rests on the fitted dose curve. Residues, ends and D or L forms follow the SMILES beside them.

These results are taken from PubChem BioAssay (Tox21).

Sequence of Thyrotropin receptor (Homo sapiens) (P16473 whole entry, looked up): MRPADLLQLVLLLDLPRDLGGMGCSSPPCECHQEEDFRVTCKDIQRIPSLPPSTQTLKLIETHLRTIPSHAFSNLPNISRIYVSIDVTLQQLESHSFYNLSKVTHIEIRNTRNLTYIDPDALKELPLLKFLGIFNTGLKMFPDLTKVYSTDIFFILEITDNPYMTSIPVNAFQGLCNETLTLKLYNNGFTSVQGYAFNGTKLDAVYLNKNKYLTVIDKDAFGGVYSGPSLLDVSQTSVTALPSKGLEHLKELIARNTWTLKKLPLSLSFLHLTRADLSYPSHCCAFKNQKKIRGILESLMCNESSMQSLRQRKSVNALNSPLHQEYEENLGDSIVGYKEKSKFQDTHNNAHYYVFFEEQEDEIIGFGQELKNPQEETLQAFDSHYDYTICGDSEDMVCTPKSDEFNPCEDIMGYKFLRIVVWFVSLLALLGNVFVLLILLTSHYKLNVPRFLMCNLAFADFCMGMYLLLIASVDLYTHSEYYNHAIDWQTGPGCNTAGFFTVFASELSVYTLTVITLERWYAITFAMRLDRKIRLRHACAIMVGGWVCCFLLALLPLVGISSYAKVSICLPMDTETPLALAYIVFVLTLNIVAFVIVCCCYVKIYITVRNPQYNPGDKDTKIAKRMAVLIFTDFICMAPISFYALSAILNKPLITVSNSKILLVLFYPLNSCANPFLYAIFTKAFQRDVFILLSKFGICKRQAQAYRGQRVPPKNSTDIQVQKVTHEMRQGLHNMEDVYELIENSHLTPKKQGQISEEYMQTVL

The first assay deals with Thyrotropin receptor (Homo sapiens) (UniProt P16473). The experiment in a line: qHTS assay to identify small molecule agonists of the thyroid stimulating hormone receptor (TSHR) signaling pathway (AID 1224843). Further: nearly all actives have a fitted effect of over 45% in size. The conditions noted are these: TSHR-HEK293 cells, cAMP HTRF, agonist mode, 30 min; series mostly up to 92.4 µM. A digest of the protocol:
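Agonist-mode screen: TSHR HEK293 cells received test chemicals for half an hour at room temperature, then HTRF cAMP detection reagents for one hour prior to fluorescence measurement. Each chemical ran as a 15-concentration series, triplicated.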
For the compound `Nc1ccc(C(=O)O)cc1`, the outcome was inactive. With `O=c1cc[nH]c(=S)[nH]1`, the compound was called inactive. The same measure, in the same setting: the same measure for `C/C=C/c1ccc(OC)cc1`: “inactive”; for `CCCCC1C(=O)N(c2ccccc2)N(c2ccccc2)C1=O`: “inactive”. Same read-out and setting: the same measure for `Cc1ccc(C)c(OCCCC(C)(C)C(=O)O)c1`: “inactive”. The same measure, in the same setting: the entry for `O=C(O)CCC(=O)O` is “inactive”; for `CC(=O)Nc1nnc(S(N)(=O)=O)s1` it is “inactive”; for `COC(=O)[C@H](Cc1ccccc1)NC(=O)[C@@H](N)CC(=O)O` (H-Asp-Phe-OMe) it is “inactive”. Take `CCCC(CCC)C(=O)O`: the compound was classed as inactive.

With `COc1ccc2[nH]cc(CCNC(C)=O)c2c1`, the call was inactive. The same measure, in the same setting: the same measure for `CC(=O)OCC(COC(C)=O)OC(C)=O`: “inactive”.

As for `Cn1c(=O)c2[nH]cnc2n(C)c1=O`, the result was inactive. On the same count and under the same terms, the entry for `Nc1ccc(S(=O)(=O)c2ccc(N)cc2)cc1` is “inactive”; for `OC(Cn1cncn1)(Cn1cncn1)c1ccc(F)cc1F` it is “inactive”; for `C1N2CN3CN1CN(C2)C3` it is “inactive”.

Turning to `CCCN(CCC)S(=O)(=O)c1ccc(C(=O)O)cc1`, the compound was called inactive. For the compound `NNC(=O)c1ccncc1`, the compound was classed as inactive.

For `Cn1cc[nH]c1=S`, the compound was called inactive. Same read-out and setting: the same measure for `O=C1CN(/N=C/c2ccc([N+](=O)[O-])o2)C(=O)N1`: “inactive”; for `CCCCC(CC)COC(=O)/C=C/c1ccc(OC)cc1` (stereo unspecified): “inactive”; for `CC(C)(Oc1ccc(C2CC2(Cl)Cl)cc1)C(=O)O` (stereo unspecified): “inactive”. `OCCc1ccccc1`: the result was inactive. Same read-out and setting: the entry for `NC(N)=NC(=O)c1nc(Cl)c(N)nc1N` is “inactive”; for `NC(=O)c1ccccc1O` it is “inactive”; for `CC1(C)[C@@H]2CC[C@@]1(C)C(=O)C2` it is “inactive”. On the same count and under the same terms, the same measure for `CCOc1ccc(NC(=O)CC(C)O)cc1` (stereo unspecified): “inactive”; for `O=c1ccc2ccccc2o1`: “inactive”; for `Cc1noc(NS(=O)(=O)c2ccc(N)cc2)c1C`: “inactive”.

Take `Cc1cc(=O)[nH]c(=S)[nH]1`: the compound was called inactive.

As to `Cc1ccccc1C(OCCN(C)C)c1ccccc1` (stereo unspecified), the outcome was inactive.

Tested on in the next assay: not listed separately
The experiment in a line: qHTS assay to identify small molecule agonists of the hypoxia (HIF-1) signaling pathway - cell viability counter screen (AID 1224844). Further: nearly all actives have a fitted effect of over 50% in size. Conditions: HRE-bla ME-180 viability, CellTiter-Glo luminescence, 17 h; series mostly up to 76.8 µM. The procedure, abridged:
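Same wells as the HIF-1 reporter screen; ME-180 cells carrying HRE-bla, 17 hr treatment at 37C; CellTiter-Glo luminescence read after 30 min at room temperature.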
In general terms: Quantitative high-throughput screening tests each substance at several concentrations.
As for `C[C@]12C=CC(=O)C=C1CC[C@@H]1[C@@H]2[C@@H](O)C[C@@]2(C)[C@H]1CC[C@]2(O)C(=O)CO`, the Potency entry was “inactive”. The same measure, in the same setting: the same measure for `CC(=O)NS(=O)(=O)c1ccc(N)cc1`: “inactive”; for `Nc1ccc(C(=O)O)cc1`: “inactive”. Still for that read-out and setting: the entry for `O=c1cc[nH]c(=S)[nH]1` is “inactive”; for `C/C=C/c1ccc(OC)cc1` it is “inactive”. Still for that read-out and setting: the same measure for `CCCCC1C(=O)N(c2ccccc2)N(c2ccccc2)C1=O`: “inactive”. For the compound `Cc1ccc(C)c(OCCCC(C)(C)C(=O)O)c1`, the Potency entry is “inactive”. The same measure, in the same setting: the same measure for `O=C(O)CCC(=O)O`: “inactive”; for `CC(=O)Nc1nnc(S(N)(=O)=O)s1`: “inactive”; for `COC(=O)[C@H](Cc1ccccc1)NC(=O)[C@@H](N)CC(=O)O` (H-Asp-Phe-OMe): “inactive”. On the same count and under the same terms, the same measure for `CCCC(CCC)C(=O)O`: “inactive”; for `COc1ccc2[nH]cc(CCNC(C)=O)c2c1`: “inactive”. The same measure, in the same setting: the entry for `CC(=O)OCC(COC(C)=O)OC(C)=O` is “inactive”; for `Cn1c(=O)c2[nH]cnc2n(C)c1=O` it is “inactive”. Turning to `Nc1ccc(S(=O)(=O)c2ccc(N)cc2)cc1`, the Potency result was “inactive”. The same measure, in the same setting: the same measure for `OC(Cn1cncn1)(Cn1cncn1)c1ccc(F)cc1F`: “inactive”; for `C1N2CN3CN1CN(C2)C3`: “inactive”.

As for `CCCN(CCC)S(=O)(=O)c1ccc(C(=O)O)cc1`, the Potency result was “inactive”. For the compound `NNC(=O)c1ccncc1`, the Potency entry is “inactive”. Turning to `Cn1cc[nH]c1=S`, the Potency result was “inactive”. Still for that read-out and setting: the same measure for `O=C1CN(/N=C/c2ccc([N+](=O)[O-])o2)C(=O)N1`: “inactive”; for `CCCCOC(=O)CC(CC(=O)OCCCC)(OC(C)=O)C(=O)OCCCC`: “inactive”. Take `CCCCC(CC)COC(=O)/C=C/c1ccc(OC)cc1` (stereo unspecified): the Potency entry is “inactive”.

For `CC(C)(Oc1ccc(C2CC2(Cl)Cl)cc1)C(=O)O` (stereo unspecified), the Potency entry was “inactive”. Still for that read-out and setting: the same measure for `OCCc1ccccc1`: “inactive”; for `NC(N)=NC(=O)c1nc(Cl)c(N)nc1N`: “inactive”.

As for `NC(=O)c1ccccc1O`, the Potency result was “inactive”. Still for that read-out and setting: the entry for `CC1(C)[C@@H]2CC[C@@]1(C)C(=O)C2` is “inactive”.

Regarding `Cc1cc(=O)n(-c2ccccc2)n1C`, the Potency entry was “inactive”.

As for `CCOc1ccc(NC(=O)CC(C)O)cc1` (stereo unspecified), the Potency result is “inactive”.

For `NC(=O)c1cnccn1`, the Potency result is “inactive”. Regarding `O=c1ccc2ccccc2o1`, the Potency entry was “inactive”. On the same count and under the same terms, the entry for `Cc1noc(NS(=O)(=O)c2ccc(N)cc2)c1C` is “inactive”.

`Cc1cc(=O)[nH]c(=S)[nH]1`: the Potency entry is “inactive”. Same read-out and setting: the same measure for `Cc1ccccc1C(OCCN(C)C)c1ccccc1` (stereo unspecified): “inactive”; for `O=S(=O)(O)c1ccc2cc(O)ccc2c1`: “inactive”.
